The values that follow come from PubChem BioAssay (NCATS).

The nature of assay [1]: Quantitative High-Throughput drug screen in 47 multiple myeloma cell lines against the NCATS MIPE library collection: KMS12BM_JCRB cell viability assay (AID 1918971). Note: nearly all actives have a fitted effect of over 35% in size. Note: potency is the fitted concentration of half-maximal effect. The method in brief: (§1)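 Myeloma cells (500 per well) were exposed to MIPE 4.0 compounds by pin transfer and incubated 48 hours at 37C, 5% CO2. Viability was read as ATP by CellTiter-Glo luminescence, normalised to DMSO (100%) and media-only (0%) wells.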

Assay [2] is described as follows: Quantitative High-Throughput drug screen in 47 multiple myeloma cell lines against the NCATS MIPE library collection: KMS12PE_JCRB cell viability assay (AID 1918972). Note: nearly all actives have a fitted effect of over 30% in size. Note: potency is the fitted concentration of half-maximal effect. The procedure, abridged:
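Relative luminescence from CellTiter-Glo served as the viability signal, referenced to DMSO-treated (100%) and cell-free medium (0%) controls. Treatment lasted 48 hours at 37C with 500 cells per well.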

Assay [3] can be described thus: Quantitative High-Throughput drug screen in 47 multiple myeloma cell lines against the NCATS MIPE library collection: MMM1_PLB cell viability assay (AID 1918976). Note: nearly all actives have a fitted effect of over 35% in size. Note: potency is the fitted concentration of half-maximal effect. The procedure, abridged:
(§2)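 Readout: median RLU from CellTiter-Glo after 5 min at room temperature. Preceding step was 48 h drug treatment of 500 cells/well at 37 °C, 5% CO2, with DMSO-only and media-only control wells.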

Assay [4] is described as follows: Quantitative High-Throughput drug screen in 47 multiple myeloma cell lines against the NCATS MIPE library collection: NCIH929_DSMZ cell viability assay (AID 1918978). Note: nearly all actives have a fitted effect of over 35% in size. Note: potency is the fitted concentration of half-maximal effect. The procedure, abridged:
as §2

Assay [5] in a line: Quantitative High-Throughput drug screen in 47 multiple myeloma cell lines against the NCATS MIPE library collection: KMS20_JCRB cell viability assay (AID 1918973). Note: nearly all actives have a fitted effect of over 45% in size. Note: potency is the fitted concentration of half-maximal effect. The method in brief:
(§3)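 CellTiter-Glo luminescence (ATP) after 48 h compound exposure, 37C/5% CO2; 500 cells/well; MIPE 4.0 approved/investigational drugs pinned in; DMSO = 100%, media only = 0% viability.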

The nature of assay [6]: Quantitative High-Throughput drug screen in 47 multiple myeloma cell lines against the NCATS MIPE library collection: MOLP8_DSMZ cell viability assay (AID 1918977). Note: nearly all actives have a fitted effect of over 45% in size. Note: potency is the fitted concentration of half-maximal effect. The procedure, abridged:
as §2

Assay [7] can be described thus: Quantitative High-Throughput drug screen in 47 multiple myeloma cell lines against the NCATS MIPE library collection: KMS27_JCRB cell viability assay (AID 1918970). Note: nearly all actives have a fitted effect of over 30% in size. Note: potency is the fitted concentration of half-maximal effect. The procedure, abridged: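 CellTiter-Glo luminescence after 48 h drug exposure at 37 °C; 500 cells/well, 1536-well format, pin-tool compound addition; DMSO = 100%, media-only = 0% viability.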
A short description of assay [8]: Quantitative High-Throughput drug screen in 47 multiple myeloma cell lines against the NCATS MIPE library collection: KMS26_JCRB cell viability assay (AID 1918975). Note: nearly all actives have a fitted effect of over 45% in size. Note: potency is the fitted concentration of half-maximal effect. The procedure, abridged: as §1
A short description of assay [9]: Quantitative High-Throughput drug screen in 47 multiple myeloma cell lines against the NCATS MIPE library collection: KMS21BM_JCRB cell viability assay (AID 1918974). Conditions: ATP luminescence, 48 h; viability: at 45.8 µM (top of the series) unless noted. The procedure, abridged:
as §3

Records with an inconclusive call do not appear. Calls of active or inactive are those of the source. Calls come from the whole dose curve; as a rule, active = well fitted curve in the direction sought with a large enough effect; inconclusive = small, poorly fitted or top-dose-only effect, or another doubt; inactive = no such curve, though single readings can be large; an effect the other way counts as inactive or inconclusive.

Consider `CC(C)(Oc1ccc(C2CC2(Cl)Cl)cc1)C(=O)O` (stereo unspecified), for which the Potency result in assay [1], in assay [2], in assay [3] and in assay [4] was “inactive” in each case.

For `NCCS(=O)(=O)O`, the Potency entry in assay [1], in [2], in assay [5] and in assay [4] was “inactive” in each case.

On to `CCC1(c2ccccc2)C(=O)NCNC1=O`, for which, in assay [6], the Potency entry was “inactive”. Besides, the Potency in [4] was 1.32 µM (active).

On to `CN1CCN2c3ccccc3Cc3ccccc3C2C1` (stereo unspecified), for which the Potency in [1] is 20.9 µM (active); in assay [2], 18.7 µM (active); in assay [3], 20.9 µM (active).

As to `Clc1ccc2c(c1)C(N1CCNCC1)=Nc1ccccc1O2`, the Potency entry in assay [2] and in assay [6] was “inactive” throughout. The figures for the Potency in assay [5], in [3] and in assay [4] were 20.9 µM (active), 16.6 µM (active) and 20.9 µM (active), respectively.

As for `CN1CCC(=C2c3ccccc3C=Cc3ccccc32)CC1`, the Potency in assay [7] was 23.5 µM (active); in [2], 20.9 µM (active); in assay [5], 9.35 µM (active); in assay [4], 5.9 µM (active).

In the case of `Nc1nnc(-c2cccc(Cl)c2Cl)c(N)n1`, the Potency entry in assay [7] was “inactive”. The Potency in [4] was 23.5 µM (active).

For the molecule `Nc1ccn([C@H]2CC[C@@H](CO)O2)c(=O)n1`, the Potency result in [2], in assay [8] and in [6] was “inactive” in each case.

`CN(CCOc1ccc(NS(C)(=O)=O)cc1)CCc1ccc(NS(C)(=O)=O)cc1`: the Potency entry in [2], in assay [6] and in [4] was “inactive” throughout.

Regarding `O=c1[nH]cc(F)c(=O)[nH]1`, the Potency was 4.69 µM (active) in [2] and 5.9 µM (active) in [3].

In the case of `CCOC(=O)c1ncn2c1CN(C)C(=O)c1cc(F)ccc1-2`, the Potency in [1] was 5.9 µM (active); in assay [3] it was 6.62 µM (active). Further, the Potency entry in assay [2] and in [4] was “inactive” in each case.

For `O=c1c(-c2ccc(O)cc2)coc2cc(O)cc(O)c12`, the Potency is 5.26 µM (active) in assay [1] and 2.64 µM (active) in assay [2].

Consider `CCc1cccc2c3c([nH]c12)C(CC)(CC(=O)O)OCC3` (stereo unspecified), for which the Potency entry in assay [7], in assay [2] and in assay [4] was “inactive” each time. Also, the Potency in assay [3] is 4.18 µM (active).

`Cn1c(=O)c2c(ncn2C)n(C)c1=O`: the Potency entry in [1], in [2] and in [4] was “inactive” throughout.

As for `CN(C)C(=N)N=C(N)N`, the Potency entry in assay [7], in assay [2], in assay [5] and in [4] was “inactive” throughout.

Regarding `Cc1cc(C(C)(C)C)c(O)c(C)c1CC1=NCCN1`, the Potency result in assay [1], in assay [2], in assay [6] and in [4] was “inactive” each time.

`CC(COc1ccccc1)N(CCCl)Cc1ccccc1` (stereo unspecified): the Potency result in assay [4] is “inactive”.

Take `Clc1ccc(C(c2ccccc2Cl)C(Cl)Cl)cc1` (stereo unspecified): the Potency is 18.7 µM (active) in assay [1], 18.7 µM (active) in assay [8], 20.9 µM (active) in assay [3] and 26.4 µM (active) in assay [6].

Turning to `CC(C(=O)O)c1cccc(C(=O)c2ccccc2)c1` (stereo unspecified), the Potency entry in assay [2] and in assay [6] was “inactive” each time. Also, the Potency was 0.833 µM (active) in assay [3] and 13.2 µM (active) in [4].

Regarding `Cc1cc(C(C)(C)C)cc(C)c1CC1=NCCN1`, the Potency entry in [2], in [5], in assay [6] and in [4] was “inactive” each time.

With `CN1CCC(=C2c3ccccc3CC(=O)c3sccc32)CC1`, the Potency entry in assay [2], in [5], in [9] and in assay [6] was “inactive” throughout. For the same molecule, the Potency in [4] was 4.18 µM (active).

On to `Cn1ccc2cc3c(cc21)CCN3C(=O)Nc1cccnc1`, for which, in assay [2], the Potency is 20.9 µM (active).

For the molecule `NS(=O)(=O)c1cc2c(cc1Cl)NCNS2(=O)=O`, the Potency result in assay [7], in assay [2], in [6] and in assay [4] was “inactive” throughout. In assay [3], the Potency was 16.6 µM (active).

With `N[C@@H](Cc1c[nH]c2ccc(O)cc12)C(=O)O`, the Potency entry in assay [7], in assay [2] and in assay [4] was “inactive” each time. Moreover, the Potency in assay [3] is 18.7 µM (active).

Take `CC(C)NCC(O)COc1ccc(CCOCC2CC2)cc1` (stereo unspecified): the Potency result in assay [7], in [2], in [8] and in assay [4] was “inactive” each time.

As to `CC(C)Cc1ccc(C(C)C(=O)O)cc1` (stereo unspecified), the Potency result in [7], in [6] and in [4] was “inactive” in each case.

For `O=c1c(O)c(-c2ccc(O)c(O)c2)oc2cc(O)cc(O)c12`, the Potency entry in [6] was “inactive”. Moreover, the Potency in assay [4] was 7.43 µM (active).

In the case of `CN1C(C(=O)Nc2ccccn2)=C(O)c2ccccc2S1(=O)=O`, the Potency result in assay [1], in assay [2], in assay [8], in [6] and in assay [4] was “inactive” throughout.

As for `Fc1ccc([C@@H]2CCNC[C@H]2COc2ccc3c(c2)OCO3)cc1`, the Potency in assay [1] and in assay [3] was 14.8 µM (active) in each case. Further, the Potency result in assay [2] was “inactive”.

Regarding `COc1cc2nc(N(C)CCCNC(=O)C3CCCO3)nc(N)c2cc1OC` (stereo unspecified), the Potency result in assay [2], in assay [5] and in assay [4] was “inactive” each time.

In the case of `COC(=O)Nc1nc2ccc(C(=O)c3cccs3)cc2[nH]1`, the Potency is 0.0026 µM (active) in assay [1], 0.296 µM (active) in assay [8] and 0.296 µM (active) in assay [4].

`CC12CC3CC(C)(C1)CC(N)(C3)C2`: the Potency result in [1] is “inactive”. Also, the Potency in assay [5] is 20.9 µM (active).
